Experimental data published in the supplement of paper PMC8285479.
Where a name gives a salt, the structure may show the parent alone. ± gives the standard deviation of the averaged measurements. In all, about 1,900 compounds were measured (“normalised cell viability (NPI; 0 = phenylarsine oxide control, 1 = DMSO control)”: median about 1, lowest 2% from about 0.039 on). Only a selection was taken, and the lowest values are over-represented in it overall.

Tested on: NCI-H1944
Experiment: normalised cell viability (NPI; 0 = phenylarsine oxide control, 1 = DMSO control) (fraction of DMSO control); NCI-H1944 is a non-small cell lung cancer line; higher = more viable cells (less compound toxicity)
Settings: 6 days
[1] = glucocorticoid arm: hydrocortisone 2.75 uM co-treatment, compound 1 µM
[2] = glucocorticoid arm: hydrocortisone 2.75 uM co-treatment, compound 5 µM
[3] = glucocorticoid arm: hydrocortisone 2.75 uM pre-treated 2 days and continued, compound 1 µM
[4] = glucocorticoid arm: hydrocortisone 2.75 uM pre-treated 2 days and continued, compound 5 µM
[5] = glucocorticoid arm: vehicle, compound 1 µM
[6] = glucocorticoid arm: vehicle, compound 5 µM
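Note: CTB read-out in 384-well plates, triplicate wells, NPI normalised per plate against 1 µM phenylarsine oxide (0) and 0.1% DMSO (1) controls.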

| SMILES | normalised cell viability [1] | normalised cell viability [2] | normalised cell viability [3] | normalised cell viability [4] | normalised cell viability [5] | normalised cell viability [6] |
| --- | --- | --- | --- | --- | --- | --- |
| O=C(NC1CCNCC1)c1n[nH]cc1NC(=O)c1c(Cl)cccc1Cl | 0.225 ± 0.03 | 0.0298 ± 0.0013 | 0.349 ± 0.039 | 0.149 ± 0.015 | 0.0396 ± 0.029 | 0.0072 ± 0.00086 |
| NC(=O)Nc1cc(-c2cccc(F)c2)sc1C(=O)N[C@H]1CCCNC1 | 0.65 ± 0.013 | 0.45 ± 0.024 | 0.93 ± 0.021 | 0.7733 ± 0.0071 | 0.338 ± 0.012 | 0.158 ± 0.015 |
| Cc1[nH]c(/C=C2\C(=O)Nc3ccc(S(=O)(=O)N(C)c4cccc(Cl)c4)cc32)c(C)c1C(=O)N1CCN(C)CC1 | 0.9913 ± 0.0072 | 0.986 ± 0.012 | 1.003 ± 0.0058 | 0.989 ± 0.014 | 0.969 ± 0.01 | 0.849 ± 0.036 |
| CN1CCCN(C(=O)c2cccc(-c3ccc(/C=C4/C(=O)Nc5ccc(Cl)cc54)o3)c2)CC1 | 0.717 ± 0.032 | 0.214 ± 0.24 | 0.937 ± 0.021 | 0.887 ± 0.059 | 0.282 ± 0.017 | 0.00113 ± 0.00047 |
| CN1CCN(C(=O)c2cc3cc(Cl)ccc3[nH]2)CC1 | 1.027 ± 0.0058 | 1.023 ± 0.0058 | 1.013 ± 0.0058 | 1.03 ± 0.021 | 1.007 ± 0.0058 | 1.01 ± 0.01 |
| NC1(Cc2ccc(Cl)cc2)CCN(c2ncnc3[nH]ccc23)CC1 | 0.901 ± 0.034 | 0.602 ± 0.08 | 0.934 ± 0.014 | 0.68 ± 0.045 | 0.9813 ± 0.0087 | 0.827 ± 0.068 |
| CC1(C)CCC(NC(=O)[C@@H](N)CCC(=O)O)CC1 | 0.979 ± 0.013 | 0.975 ± 0.016 | 0.999 ± 0.011 | 0.982 ± 0.046 | 0.9703 ± 0.0085 | 0.985 ± 0.012 |
| CC(C)(C(=O)O)c1ccc(C(O)CCCN2CCC(C(O)(c3ccccc3)c3ccccc3)CC2)cc1 (configuration not stated) [Fexofenadine hydrochloride] | 1.006 ± 0.0069 | 1 ± 0.013 | 0.997 ± 0.013 | 0.99 ± 0.01 | 1.003 ± 0.0058 | 0.9967 ± 0.0035 |
| CC(C)(C)c1ccc(C(O)CCCN2CCC(C(O)(c3ccccc3)c3ccccc3)CC2)cc1 (configuration not stated) [Terfenadine] | 0.997 ± 0.0027 | 0.9833 ± 0.0051 | 1.03 ± 0.017 | 1.03 ± 0.017 | 0.9927 ± 0.006 | 0.0387 ± 0.043 |
| CC(C)(C(=O)O)c1ccc(C(O)CCCN2CCC(C(O)(c3ccccc3)c3ccccc3)CC2)cc1 (configuration not stated) [Fexofenadine HCl] | 1.03 ± 0.01 | 1.02 ± 0.021 | 1.037 ± 0.0058 | 1.05 ± 0.011 | 0.999 ± 0.011 | 0.998 ± 0.01 |
| OC(CCN1CCCCC1)(c1ccccc1)C1CCCCC1 (racemic) [DL-Trihexyphenidyl hydrochloride] | 0.99967 ± 0.00058 | 0.998 ± 0.013 | 1.03 ± 0.021 | 1.02 ± 0.011 | 0.995 ± 0.007 | 1.001 ± 0.0085 |
| COc1ccc2c3n(c(=NC(=O)c4cccnc4)nc2c1OC)CCN3 | 0.911 ± 0.004 | 0.628 ± 0.018 | 0.901 ± 0.012 | 0.663 ± 0.033 | 0.9907 ± 0.0049 | 0.85 ± 0.029 |
| O=C(Nc1cccc(Nc2ncc(Br)c(NCCc3cnc[nH]3)n2)c1)N1CCCC1 | 0.955 ± 0.015 | 0.805 ± 0.016 | 0.939 ± 0.0062 | 0.859 ± 0.02 | 0.917 ± 0.0095 | 0.635 ± 0.029 |
| CCCn1c(=O)c2[nH]c(-c3ccc(S(=O)(=O)O)cc3)nc2n(CCC)c1=O [1,3-Dipropyl-8-p-sulfophenylxanthine] | 0.9873 ± 0.0049 | 0.99 ± 0.01 | 0.994 ± 0.01 | 0.986 ± 0.034 | 0.996 ± 0.016 | 0.996 ± 0.0061 |
| Cc1cc(N)c2ccccc2[n+]1CCCCCCCCCC[n+]1c(C)cc(N)c2ccccc21 [Dequalinium chloride hydrate] | 0.888 ± 0.026 | 0.0383 ± 0.0062 | 0.963 ± 0.016 | 0.0385 ± 0.0016 | 0.991 ± 0.013 | 0.00579 ± 0.0022 |
| OC[C@H]1O[C@@H](n2cnc3c2N=CNC[C@H]3O)C[C@@H]1O [Pentostatin] | 1.02 ± 0.011 | 1.01 ± 0.022 | 1.03 ± 0.011 | 1.04 ± 0.01 | 1.013 ± 0.0058 | 1.01 ± 0.011 |

| SMILES | normalised cell viability [1] | normalised cell viability [2] | normalised cell viability [3] | normalised cell viability [4] | normalised cell viability [5] | normalised cell viability [6] |
| --- | --- | --- | --- | --- | --- | --- |
| N[C@@H](Cc1ccc(O)c(I)c1)C(=O)O [3-Iodo-L-tyrosine] | 0.982 ± 0.01 | 0.973 ± 0.035 | 0.991 ± 0.006 | 0.996 ± 0.066 | 0.999 ± 0.011 | 0.998 ± 0.01 |
| N[C@H](CO)C(=O)O [D-Serine] | 1.013 ± 0.0058 | 1.04 ± 0.06 | 0.896 ± 0.27 | 1.02 ± 0.01 | 1.02 | 1.017 ± 0.0058 |
| CN1CCc2cc(O)c(O)cc2C(c2ccccc2)C1 (configuration not stated) | 1 ± 0.0087 | 1.02 ± 0.022 | 0.876 ± 0.23 | 1.01 ± 0.02 | 1.02 | 1.023 ± 0.0058 |
| COc1cc2nccc(Oc3ccc(NC(=O)Nc4ccc(F)cc4F)c(F)c3)c2cc1OC | 1.05 ± 0.011 | 1.06 ± 0.01 | 1.037 ± 0.0058 | 1.04 ± 0.021 | 1.003 ± 0.0063 | 1.013 ± 0.0058 |
| COc1ncc(-c2ccc3nccc(-c4ccnnc4)c3c2)cc1NS(=O)(=O)c1ccc(F)cc1F | 0.264 ± 0.0058 | 0.231 ± 0.027 | 0.365 ± 0.025 | 0.249 ± 0.02 | 0.0495 ± 0.0081 | 0.0214 ± 0.0013 |
| CCCS(=O)(=O)Nc1ccc(F)c(C(=O)c2c[nH]c3ncc(-c4ccc(Cl)cc4)cc23)c1F [vemurafenib] | 1.04 ± 0.011 | 1.14 ± 0.02 | 1.03 ± 0.01 | 1.08 ± 0.01 | 1.01 ± 0.01 | 1.037 ± 0.0058 |
| CCCS(=O)(=O)Nc1ccc(F)c(C(=O)c2c[nH]c3ncc(-c4ccc(Cl)cc4)cc23)c1F [Vemurafenib (PLX4032)] | 1.05 ± 0.011 | 0.997 ± 0.029 | 1.03 | 1.01 ± 0.026 | 1.017 ± 0.0058 | 1.007 ± 0.0058 |
| Nc1ncnc2c1ncn2[C@@H]1O[C@@H]2COP(=O)(O)O[C@H]2[C@H]1O [Adenosine 3',5'-cyclic monophosphate] | 0.986 ± 0.014 | 0.9813 ± 0.007 | 0.998 ± 0.011 | 0.965 ± 0.019 | 0.991 ± 0.016 | 0.9797 ± 0.0074 |
| NCc1c[nH]c(=S)n1[C@H]1CCc2c(F)cc(F)cc2C1 [Nepicastat (SYN-117) HCl] | 0.9937 ± 0.006 | 1 | 1.01 ± 0.022 | 0.98 ± 0.017 | 0.9937 ± 0.0085 | 0.9913 ± 0.0051 |
| C=CC(=O)Nc1cc(Nc2nccc(-c3cn(C)c4ccccc34)n2)c(OC)cc1N(C)CCN(C)C | 0.891 ± 0.003 | 0.842 ± 0.022 | 0.944 ± 0.015 | 0.916 ± 0.034 | 0.789 ± 0.028 | 0.762 ± 0.045 |
| CC[C@@H]1SC2(CCN(C)CC2)NC1=O | 1.02 | 1.01 ± 0.011 | 1.03 ± 0.029 | 1.02 ± 0.011 | 1.013 ± 0.0058 | 1.01 ± 0.012 |
| O=C(N[C@@H](Cc1ccccc1)C(=O)CCl)OCc1ccccc1 [Z-L-Phe chloromethyl ketone] | 1.03 ± 0.01 | 0.028 ± 0.0044 | 1.02 ± 0.016 | 1.075 ± 0.0071 | 1.03 ± 0.01 | 0.149 ± 0.086 |
| CC(C)[C@H](NC(=O)OCc1ccccc1)C(=O)N[C@H](C=O)Cc1ccccc1 | 0.989 ± 0.011 | 0.987 ± 0.041 | 0.997 ± 0.0052 | 1.03 ± 0.085 | 1 ± 0.0087 | 1 ± 0.013 |
| Cc1ccc(S(=O)(=O)N[C@@H](Cc2ccccc2)C(=O)CCl)cc1 [N-p-Tosyl-L-phenylalanine chloromethyl ketone] | 0.9977 ± 0.0032 | 1.01 ± 0.028 | 0.868 ± 0.25 | 1.02 ± 0.015 | 1.007 ± 0.0058 | 0.691 ± 0.057 |
| CC1=C(C(=O)OC2CCCCC2)C(c2ccc([N+](=O)[O-])cc2)C2=C(CC(C)(C)CC2=O)N1 (configuration not stated) | 1.03 ± 0.025 | 1.02 ± 0.023 | 1.03 ± 0.015 | 1.02 ± 0.026 | 1.017 ± 0.0058 | 1.003 ± 0.0058 |
| C/C=C1\C(=O)C[C@H]2[C@@H]3CCC4=CC(=O)CC[C@]4(C)[C@H]3CC[C@]12C [(Z)-Guggulsterone] | 0.9933 ± 0.0015 | 0.98 ± 0.031 | 0.994 ± 0.02 | 0.964 ± 0.029 | 0.9953 ± 0.0035 | 0.9887 ± 0.0091 |
